A selection: hits, their analogues and other compounds. The true share with any hit is near 1.6%.
KCNQ2 inh – inhibitors of rat KCNQ2 potassium channel; O88943; CHO-K1 KCNQ2, FluxOR thallium flux, 20 min; active compounds read low; B-score at 10 µM; actives 1.1% (n = 310,000); AID 2156;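 active = fluorescence ratio B-score at most minus 3 library SDs, with starting brightness B-score within 2 library SDs, cut at about -5.5 in these data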
KCNQ2 enhance – enhances the rat KCNQ2 potassium channel; O88943; CHO-K1 KCNQ2, FluxOR thallium flux fluorescence; active compounds read high; B-score at 10 µM; actives 0.54% (n = 310,000);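 active = fluorescence ratio B-score at least 3 SD of library B-scores, with initial fluorescence B-score within 3 of them, cut at about 5.3 in these data; same plate scores as AID 2156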;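 also: B-score of peak minus minimum over baseline fluorescence ratio after K+ and Tl+ stimulus; positive B-score means potentiation of KCNQ2 with more thallium influx and brighter signal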
Starred values were filed as active, the others as inactive; i = inactive; . = not tested or not shown.

SMILES	KCNQ2 inh	KCNQ2 enhance
COc1ccccc1CN1CCC(n2nccc2NC(=O)CCc2ccccc2)CC1	i	0.06
Oc1[nH]c2c(Cl)cc(Cl)cc2c1N=NC(=S)NCC1CCCO1 (configuration not stated)	i	11*
CC(C)(C)c1ccc(C(=O)CC(=O)c2cc(Cl)ccc2O)cc1	i	1.6
N=C(N=C(N)N)N1CCc2ccccc21	i	0.44
CS(=O)(=O)c1ccc(-c2nnc(NC(=O)c3ccco3)o2)cc1	i	0.06
O=S(=O)(N1CCCCC1)N1CCN(CC(O)COc2ccc3cc(Br)ccc3c2)CC1 (configuration not stated)	i	1.1
Cc1ccc(O)c(C(CC(=O)NCc2ccco2)c2ccccc2)c1 (configuration not stated)	i	16*
COc1ccccc1C(=O)Nn1c(C2CCC2)nc2ccccc2c1=O	i	.
COc1ccc(N2CCOCC2)c(NC(=O)COc2cccc(C)c2C)c1	i	.
CCc1ccc(NC(=O)C(=O)NNC(=O)COc2cccc(OC)c2)cc1	i	6*
N=C1S/C(=C\c2ccco2)C(=O)N1c1nccs1	i	9.1*
Cc1cccc(C(=O)Nc2ccc(C(=O)/C=C/c3ccncc3)cc2)c1	-6*	-6
Cc1ccc(CNC(=O)CSc2nc3[nH]ncc3c(=O)[nH]2)cc1	i	0.52
O=C(c1ccc(Cl)c(Cl)c1)N1CCC(=O)N(C(COCc2cccc(Cl)c2)Cc2ccccc2)CC1 (configuration not stated)	-6.2*	-6.2
NC(N)=N/N=C/c1ccc(OCc2ccccc2)c(OCc2ccccc2)c1	i	.
OC1c2cc(Br)ccc2N=C2CCCN21 (configuration not stated)	-7.7*	-7.7
COc1ccc(S(=O)(=O)Nc2ccccc2OC)cc1C	i	1.6
COc1ccc(C(=O)Nc2nnc(Cc3ccc(OC)c(OC)c3)s2)cc1	i	1.3
CCCOP(=O)(OCCC)C(Nc1ccc(C(=O)O)cc1)c1ccccc1 (configuration not stated)	i	0.14
CC(=O)N1CCc2cc(S(=O)(=O)CCC(=O)NCCc3ccccc3)ccc21	i	1.8
O=C(NCCCN1CCOCC1)c1cc(-c2ccc3c(c2)OCO3)nc2ccccc12	i	.
CC(=O)Nc1ccc(S(=O)(=O)N2CCc3cc4c(cc3C2)OCCCO4)cc1	i	0.1
Cc1ccc(C)c(NC(=S)/C(=C(\[O-])c2ccc(Cl)s2)[n+]2ccccc2)c1	i	0.75
Cc1nc2scc(-c3ccccc3)c2c(=O)n1/N=C/c1ccco1	-6.4*	-6.4
COc1ccc(-c2nc3cccc(C)n3c2NCc2ccco2)cc1OC	-6*	-6
SMILES	KCNQ2 inh	KCNQ2 enhance
O=[N+]([O-])c1cc(-c2ncccn2)c([N+](=O)[O-])s1	-9.6*	-9.6
Cc1cc(C)n2nc(-c3ccccc3)c(-c3ccccc3)c2n1	i	.
Cc1ccc(NC(=O)COc2coc(CN3CCc4ccccc43)cc2=O)cc1Cl	i	.
CC(=O)Nc1ccc(S(=O)(=O)N2CCN(C(=O)c3ncoc3-c3ccc(C)cc3)CC2)cc1	i	1
CNc1nc(-c2ccccc2)cc(C)c1S(C)(=O)=O	i	1
Cc1ccc(C(=O)Nc2nc(-c3ccccc3)c(-c3ccccc3)o2)cc1	i	8.4*
O=C1CCC/C(=N\NC(=O)c2ccc(COc3cccc4cccnc34)cc2)C1	i	1.3
Cc1cccnc1Nc1nc(-c2ccccc2)cs1	-7.8*	-7.8
Cc1cccc(C)c1NC(=O)COC(=O)CCC(=O)c1cccs1	i	0.55
COc1cccc(C(=O)NCC2(c3ccccc3)CCCC2)c1OC	-5.9*	-5.9
CCOC(=O)c1cnc2c(OC)cccc2c1N1CC(C)CC(C)C1 (configuration not stated)	i	1.2
O=C(OCC(=O)C12CC3CC(CC(C3)C1)C2)c1ccc(O)cc1O	i	.
CC(C)(C)OC(=O)N1CCCC1C(=O)NCCc1ccccc1 (configuration not stated)	i	0.63
Cc1cccc(NC(=O)[C@H](Cc2c[nH]c3ccccc23)NC(=O)[C@@H]2Cc3ccccc3CN2)c1	-6.5*	-6.5
O=C(N[C@@H]1C[C@H]2CC[C@@H]1C2)c1ccco1	i	1.2
N/C(=N\OC(=O)CC1CCCCC1)c1cccc([N+](=O)[O-])c1	i	10*
NS(=O)(=O)c1cccc(NC(=O)CCSc2ccc(Cl)cc2)c1	i	.
Cc1ccc(S(=O)(=O)CC(O)COc2ccc(F)cc2Cl)cc1 (configuration not stated)	i	2.6
COC(=O)c1c(C)oc(C)c1S(=O)(=O)NC(C)(C)C	i	.
CCOC(=O)C1CCCN(C(=O)c2cc(S(=O)(=O)N3CCCCC3)c[nH]2)C1 (configuration not stated)	i	.
CCOC(=O)CN1C(=O)C(C)(C)Oc2ccc(C(=O)Nc3ccccc3OC)cc21	-6.5*	-6.5
CSCCC(NC(=O)c1ccccc1Cl)C(=O)N1CCN(C(c2ccccc2)c2ccccc2)CC1 (configuration not stated)	-7.2*	-7.2
